The source of these data is PubChem BioAssay (Tox21).

Records with an inconclusive call do not appear. Activity calls are given as the source filed them. Calls follow the shape of the dose curve; as a rule, active = well fitted cell-killing curve with a large enough effect in the repeat runs; inconclusive = weak or mixed curves; inactive = no such curve, though single readings can be large or run the other way.
% is scaled to controls: 0 for no effect and ±100 for the full control effect; potency is read from the fitted curve at half-maximal effect.

This assay is described as follows: qHTS assay for identifying genotoxic compounds that show differential cytotoxicity against isogenic chicken DT40 cell lines with known DNA damage response pathways - Rad54/Ku70 mutant cell line (AID 743015). Also: nearly all actives have a fitted effect of over 60% in size. The note with it: DT40 Rad54/Ku70 mutant viability, CellTiter-Glo, 40 h; series mostly up to 66.8 µM; activity change, negative = cytotoxicity: at the top concentration. The text has this: National Center for Advancing Translational Sciences [NCATS]
NIH Chemical Genomics Center [NCGC]
U.S. Environmental Protection Agency [EPA]
National Institutes of Environmental Health Sciences [NIEHS]
National Toxicology Program [NTP]
U.S. Food and Drug Administration [FDA]
DNA repair pathways play a critical role in cellular homeostasis by repairing DNA damage induced by endogenous processes and xenobiotics. Isogenic chicken DT40 cell lines deficient in different DNA repair pathways can be used to identify genotoxic compounds and aid in characterizing the nature of the DNA damage induced. Two DNA repair-deficient cell lines with disrupted genes, Rad54/Ku70 or Rev3, were used to screen the Tox21 10K compound library. Possible genotoxicity was based on the presence of a significant increase in cytotoxicity in one or more of the DNA repair-deficient cell lines compared to that observed in the parental DNA repair-proficient cell line. CellTiter Glo viability assay (Promega, Madison, WI) was used to measure cell viability in these cells after compound treatment. This assay includes the data from the Rad54/Ku70 mutant cell line.
Tox21 Assay Protocol Summary:
300 DT40 mutant cells in 5 uL/well were dispensed into white, solid-bottom 1536-well plates using a Multidrop Combi (ThermoFisher Scientific, Waltham, MA) dispenser. After the assay plates were incubated at 37 C/5% CO2 for approximately 0.5 hour, 23 nL of compounds dissolved in DMSO, positive controls or DMSO only was transferred into the assay plate by a pintool work station (Kalypsys, San Diego, CA). The assay plates were incubated at 37 C/5% CO2 for 40 hours. After 5 uL per well of CellTiter-Glo reagent was added into each well of the assay plates, the plates were incubated for 30 min at room temperature and the luminescence intensity of the plates was measured using a ViewLux (PerkinElmer, Shelton, CT) plate reader.
On the technique in general: qHTS replaces the single test concentration by a dilution series.
In the case of `O=C(O)CCNC(=O)c1ccccc1`, the “activity change, negative = cytotoxicity” value was 0% (inactive).

On to `O=C(O)C(=O)Nc1cccc(-c2nn[nH]n2)c1`, for which the “activity change, negative = cytotoxicity” value was 6.95% (inactive).

For `CN=C(NC#N)NCCSCc1csc(N=C(N)N)n1`, the “activity change, negative = cytotoxicity” value was 5.53% (inactive).

As for `Cc1ccccc1N1CCN(CCc2nnc3n2CCCC3)CC1`, the “activity change, negative = cytotoxicity” value is 0.0956% (inactive).

Turning to `O=C1CC[C@H](C(=O)N2CCCCC2)N1`, the “activity change, negative = cytotoxicity” value was 5.49% (inactive).

With `Cc1ncc([N+](=O)[O-])n1CC(O)CCl` (stereo not given), the “activity change, negative = cytotoxicity” value was 1.46% [at 30.7 µM] (inactive).

On to `N#CCCOCCOCCC#N`, for which the “activity change, negative = cytotoxicity” value is -16.3% (inactive).

For the compound `COC(OC)C(C)c1ccccc1` (stereo not given), the “activity change, negative = cytotoxicity” value is 10.3% (inactive).

Consider `CCCCCCCCCCCCCCCCI`, for which the “activity change, negative = cytotoxicity” value was 0.056% [at 30.7 µM] (inactive).

As for `CCCCC(C)C(=O)O` (stereo not given), the “activity change, negative = cytotoxicity” value is 11.6% (inactive).

As for `C=CCCCCCCCCCCC`, the activity change, negative = cytotoxicity is -12.6% [at 8.55 µM] (inactive).

As for `O=c1[nH]c(=O)c2[nH]c(=O)[nH]c2[nH]1`, the Potency result was “inactive”.

Take `CCCOC(=O)CCCCC(=O)OCCC`: the “activity change, negative = cytotoxicity” value is -15.3% (inactive).

Regarding `CC(C)c1ccccc1O`, the “activity change, negative = cytotoxicity” value was 4.67% (inactive).

Consider `Nc1cc(C(=O)O)ccc1Cl`, for which the “activity change, negative = cytotoxicity” value is 17.1% (inactive).

`Cc1cc(O)c2c(c1)C(=O)c1cccc(O)c1C2=O`: the Potency was 26.7 µM (active).

For the compound `CCCCC(CC)COC(=O)c1ccccc1` (stereo not given), the “activity change, negative = cytotoxicity” value is -8.29% (inactive).

In the case of `Cc1cccc(C(=O)O)c1[N+](=O)[O-]`, the “activity change, negative = cytotoxicity” value was 1.69% (inactive).

`CN[C@@H]1[C@@H](O)[C@@H](O[C@@H]2[C@H](O)[C@H](O[C@H]3OC(CN)=CC[C@H]3N)[C@@H](N)C[C@H]2N)OCC1(C)O` (stereo not given in full): the “activity change, negative = cytotoxicity” value was 5.46% (inactive).

Turning to `COc1cc2c3cc1Oc1cc(ccc1O)C[C@@H]1c4c(cc(OC)c(O)c4Oc4ccc(cc4)C[C@@H]3N(C)CC2)CC[N+]1(C)C`, the “activity change, negative = cytotoxicity” value was 0.133% (inactive).

Regarding `C1=C\CC/C=C\CC/1`, the “activity change, negative = cytotoxicity” value is 6.77% [at 95.1 µM] (inactive).

Turning to `O=C(Oc1ccccc1C(=O)O)c1ccccc1O`, the “activity change, negative = cytotoxicity” value was 4.43% (inactive).

As for `O=C(O)c1ccccc1C(=O)Nc1ccc(S(=O)(=O)Nc2nccs2)cc1`, the “activity change, negative = cytotoxicity” value is 8.58% (inactive).

For `OC[C@@H](O)[C@H](O)[C@@H](O)[C@@H](O)CO`, the “activity change, negative = cytotoxicity” value is -4.59% (inactive).

As to `NS(=O)(=O)c1cc2c(cc1Cl)NC(CC1CCCC1)NS2(=O)=O` (stereo not given), the “activity change, negative = cytotoxicity” value is 5.99% [at 30.7 µM] (inactive).

Consider `CN[C@@H]1[C@H](O)[C@H](NC)[C@H]2O[C@@]3(O)C(=O)C[C@@H](C)O[C@H]3O[C@@H]2[C@H]1O`, for which the “activity change, negative = cytotoxicity” value was -5.83% [at 30.7 µM] (inactive).

`CC(C)COC(=O)CCCCC(=O)OCC(C)C`: the “activity change, negative = cytotoxicity” value is -0.502% (inactive).

As to `CC(=O)OCCCc1ccccc1`, the “activity change, negative = cytotoxicity” value was -4.31% (inactive).

Take `CC1(N)CCC(C(C)(C)N)CC1` (stereo not given): the “activity change, negative = cytotoxicity” value was 4.44% (inactive).

As to `Cc1ccccc1OCC1CO1` (stereo not given), the “activity change, negative = cytotoxicity” value was 3.68% [at 95.1 µM] (inactive).

`C=C(C)C(=O)OCCCCCCOC(=O)C(=C)C`: the “activity change, negative = cytotoxicity” value is -20.5% (inactive).

As for `CCCCC(=O)N(C)C`, the “activity change, negative = cytotoxicity” value was 4.62% (inactive).

For `CCOC(=O)CC(CC(=O)OCC)(OC(C)=O)C(=O)OCC`, the “activity change, negative = cytotoxicity” value was -17.6% (inactive).

`O=c1cc(O)c(Cl)c[nH]1`: the “activity change, negative = cytotoxicity” value is 6.1% (inactive).

Turning to `C1=CCC(c2ccccc2)CC1` (stereo not given), the Potency was 54.5 µM (active).

As to `Nc1cc(Cl)cc(S(=O)(=O)O)c1O`, the “activity change, negative = cytotoxicity” value is 8.35% [at 95.1 µM] (inactive).

On to `CC(=O)Nc1ncc([N+](=O)[O-])s1`, for which the “activity change, negative = cytotoxicity” value is 5.65% (inactive).

With `CC1CCC(C(C)(C)S)C(=O)C1` (stereo not given), the “activity change, negative = cytotoxicity” value was -6.31% (inactive).

As for `O=[Si]=O`, the “activity change, negative = cytotoxicity” value was 0.96% (inactive).

Turning to `O=S1(=O)CCCC1`, the “activity change, negative = cytotoxicity” value is 15.4% [at 95.1 µM] (inactive).
